# Data published in publication PMC7862700, “An all-to-all approach to the identification of sequence-specific readers for epigenetic DNA modifications on cytosine”.
# Assays:
# Experiment in all cases: DAPPL (digital affinity profiling via proximity ligation, sequencing); 10 mM Tris-HCl pH 7.5, 50 mM NaCl, 1 mM DTT, 4% glycerol, room temperature, 30 min; GST-TFs on glutathione beads, 16-mer random dsDNA library, 0.1% formaldehyde crosslink after washing; high values mean tight binding
# FEV = biological target: T1, FEV (Homo sapiens, UniProt Q99581 1-238); conditions: protein: recombinant; tags: N-terminal GST; dsDNA, one strand shown
# T1 sequence: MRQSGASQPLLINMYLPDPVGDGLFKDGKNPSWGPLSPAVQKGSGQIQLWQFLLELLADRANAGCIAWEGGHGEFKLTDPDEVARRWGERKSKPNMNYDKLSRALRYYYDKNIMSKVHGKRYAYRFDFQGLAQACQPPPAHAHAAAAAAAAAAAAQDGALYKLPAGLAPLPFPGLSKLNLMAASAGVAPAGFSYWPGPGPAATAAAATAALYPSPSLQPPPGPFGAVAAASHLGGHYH
# Summary of the method: (§1)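 Human transcription factors were made in yeast as GST fusions, captured on glutathione beads and barcoded with DNA. With a tag-only sample included, the pool was incubated with 200 nmole of a random double-stranded 16-mer DNA library in Tris/NaCl/DTT/glycerol buffer at room temperature for 30 min, then crosslinked with 0.1% formaldehyde after washing, ligated by proximity, amplified and sequenced. For binding signal, each hexamer's read frequency for a factor is divided by its frequency for the tag-only sample.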
# ETV5 = ETV5 (Homo sapiens, UniProt P41161 1-510); conditions: protein: recombinant; tags: N-terminal GST; dsDNA, one strand shown
# Chain of ETV5 (P41161 whole entry): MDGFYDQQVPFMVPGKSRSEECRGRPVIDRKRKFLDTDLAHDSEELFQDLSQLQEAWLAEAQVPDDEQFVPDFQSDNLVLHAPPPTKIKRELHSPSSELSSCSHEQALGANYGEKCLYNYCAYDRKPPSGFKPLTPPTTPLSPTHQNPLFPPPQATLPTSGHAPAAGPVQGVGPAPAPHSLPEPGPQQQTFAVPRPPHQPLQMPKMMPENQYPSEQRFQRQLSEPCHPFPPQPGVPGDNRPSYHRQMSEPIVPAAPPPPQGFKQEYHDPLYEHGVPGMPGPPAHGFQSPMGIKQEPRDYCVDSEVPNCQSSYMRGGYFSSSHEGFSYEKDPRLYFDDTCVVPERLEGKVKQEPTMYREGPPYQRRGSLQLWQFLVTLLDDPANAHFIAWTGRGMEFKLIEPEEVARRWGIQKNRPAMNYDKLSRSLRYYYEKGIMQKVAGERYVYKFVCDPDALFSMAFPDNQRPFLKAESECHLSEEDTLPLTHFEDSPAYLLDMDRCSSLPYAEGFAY
# Summary of the method: as §1
# HSF1 = HSF1 (Homo sapiens, UniProt Q00613 1-529); conditions: protein: recombinant; tags: N-terminal GST; chain copies: 3; dsDNA, one strand shown
# Chain of HSF1 (Q00613 whole entry): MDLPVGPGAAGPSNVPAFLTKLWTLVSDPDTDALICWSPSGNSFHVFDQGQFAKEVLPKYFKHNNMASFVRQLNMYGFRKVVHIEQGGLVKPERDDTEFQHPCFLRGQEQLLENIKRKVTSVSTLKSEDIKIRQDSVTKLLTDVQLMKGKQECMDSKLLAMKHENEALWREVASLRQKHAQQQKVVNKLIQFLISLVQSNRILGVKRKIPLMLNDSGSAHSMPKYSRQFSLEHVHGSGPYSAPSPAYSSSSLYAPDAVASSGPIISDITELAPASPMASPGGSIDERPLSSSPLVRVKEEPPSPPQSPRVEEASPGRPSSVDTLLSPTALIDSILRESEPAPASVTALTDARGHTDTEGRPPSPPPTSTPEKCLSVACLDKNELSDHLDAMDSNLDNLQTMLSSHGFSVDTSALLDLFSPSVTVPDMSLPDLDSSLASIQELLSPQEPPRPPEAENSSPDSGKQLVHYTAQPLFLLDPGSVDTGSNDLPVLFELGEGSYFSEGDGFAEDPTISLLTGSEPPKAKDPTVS
# Summary of the method: as §1
# SPIC = biological target: T2, SPIC (Homo sapiens, UniProt Q8N5J4 1-248); conditions: protein: recombinant; tags: N-terminal GST; dsDNA, one strand shown
# T2 sequence: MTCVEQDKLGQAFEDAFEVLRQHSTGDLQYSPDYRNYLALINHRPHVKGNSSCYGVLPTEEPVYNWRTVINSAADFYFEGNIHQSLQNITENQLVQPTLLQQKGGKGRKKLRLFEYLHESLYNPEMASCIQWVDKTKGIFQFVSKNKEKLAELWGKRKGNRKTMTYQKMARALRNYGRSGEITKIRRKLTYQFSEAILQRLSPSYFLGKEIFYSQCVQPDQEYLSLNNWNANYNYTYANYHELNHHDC
# Summary of the method: as §1
# ELF4 = ELF4 (Homo sapiens, UniProt Q99607 1-663); conditions: protein: recombinant; tags: N-terminal GST; dsDNA, one strand shown
# Chain of ELF4 (Q99607 whole entry): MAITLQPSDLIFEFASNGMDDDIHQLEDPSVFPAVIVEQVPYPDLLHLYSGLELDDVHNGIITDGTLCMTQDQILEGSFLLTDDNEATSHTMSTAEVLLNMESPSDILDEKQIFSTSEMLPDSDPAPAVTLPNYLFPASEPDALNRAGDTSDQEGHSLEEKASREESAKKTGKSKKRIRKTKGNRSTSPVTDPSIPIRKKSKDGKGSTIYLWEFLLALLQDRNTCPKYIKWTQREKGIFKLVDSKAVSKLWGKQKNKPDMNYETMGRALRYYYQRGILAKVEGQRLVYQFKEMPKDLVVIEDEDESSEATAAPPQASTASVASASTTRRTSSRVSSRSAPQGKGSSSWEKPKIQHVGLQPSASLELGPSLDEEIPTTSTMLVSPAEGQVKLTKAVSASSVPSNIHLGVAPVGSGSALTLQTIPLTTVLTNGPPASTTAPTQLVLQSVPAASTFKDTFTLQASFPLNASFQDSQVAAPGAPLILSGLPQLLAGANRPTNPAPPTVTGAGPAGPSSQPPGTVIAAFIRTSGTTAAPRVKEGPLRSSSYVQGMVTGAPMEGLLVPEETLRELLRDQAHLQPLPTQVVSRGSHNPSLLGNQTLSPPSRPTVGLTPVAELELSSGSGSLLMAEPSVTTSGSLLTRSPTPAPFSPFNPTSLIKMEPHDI
# Summary of the method: as §1
# ELK4 = biological target: T3, ELK4 (Homo sapiens, UniProt P28324-2 1-405); conditions: protein: recombinant; tags: N-terminal GST; dsDNA, one strand shown
# T3 sequence: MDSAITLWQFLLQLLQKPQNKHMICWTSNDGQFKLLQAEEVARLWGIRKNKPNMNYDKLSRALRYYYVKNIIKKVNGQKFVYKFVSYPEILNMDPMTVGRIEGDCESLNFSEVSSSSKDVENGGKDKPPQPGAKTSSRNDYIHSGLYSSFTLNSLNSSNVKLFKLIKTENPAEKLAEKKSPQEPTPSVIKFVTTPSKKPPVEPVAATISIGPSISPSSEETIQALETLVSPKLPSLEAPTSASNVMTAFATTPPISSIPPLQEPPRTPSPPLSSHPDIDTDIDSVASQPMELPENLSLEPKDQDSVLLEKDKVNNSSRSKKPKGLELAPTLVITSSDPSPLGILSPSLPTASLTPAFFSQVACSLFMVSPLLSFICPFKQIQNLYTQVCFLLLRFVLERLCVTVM
# Summary of the method: as §1
# ETV2 = biological target: T4, ETV2 (Homo sapiens, UniProt O00321 1-342); conditions: protein: recombinant; tags: N-terminal GST; dsDNA, one strand shown
# T4 sequence: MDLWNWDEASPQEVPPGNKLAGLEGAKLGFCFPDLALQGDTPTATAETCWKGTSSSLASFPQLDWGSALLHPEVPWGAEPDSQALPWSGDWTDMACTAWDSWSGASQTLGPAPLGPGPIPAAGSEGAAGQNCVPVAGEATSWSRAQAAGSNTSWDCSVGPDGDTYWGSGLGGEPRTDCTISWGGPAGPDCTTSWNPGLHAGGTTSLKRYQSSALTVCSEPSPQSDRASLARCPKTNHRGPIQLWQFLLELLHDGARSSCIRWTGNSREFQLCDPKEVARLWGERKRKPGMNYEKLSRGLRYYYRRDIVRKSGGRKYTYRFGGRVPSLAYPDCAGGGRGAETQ
# Summary of the method: as §1
# ELF3 = biological target: T5, ELF3 (Homo sapiens, UniProt P78545 1-371); conditions: protein: recombinant; tags: N-terminal GST; dsDNA, one strand shown
# T5 sequence: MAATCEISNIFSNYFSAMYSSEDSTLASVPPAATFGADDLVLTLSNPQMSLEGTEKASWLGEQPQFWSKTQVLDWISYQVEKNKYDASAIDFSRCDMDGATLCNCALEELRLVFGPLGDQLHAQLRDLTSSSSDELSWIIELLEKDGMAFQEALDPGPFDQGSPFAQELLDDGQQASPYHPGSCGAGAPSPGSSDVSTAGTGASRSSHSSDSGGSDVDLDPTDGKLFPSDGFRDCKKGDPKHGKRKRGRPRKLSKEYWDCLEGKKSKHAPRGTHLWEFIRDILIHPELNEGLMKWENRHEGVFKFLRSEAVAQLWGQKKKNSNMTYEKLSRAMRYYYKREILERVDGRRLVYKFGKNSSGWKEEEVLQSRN
# Summary of the method: as §1
# CRX = CRX (Homo sapiens, UniProt O43186 1-299); conditions: protein: recombinant; tags: N-terminal GST; dsDNA, one strand shown
# Chain of CRX (O43186 whole entry): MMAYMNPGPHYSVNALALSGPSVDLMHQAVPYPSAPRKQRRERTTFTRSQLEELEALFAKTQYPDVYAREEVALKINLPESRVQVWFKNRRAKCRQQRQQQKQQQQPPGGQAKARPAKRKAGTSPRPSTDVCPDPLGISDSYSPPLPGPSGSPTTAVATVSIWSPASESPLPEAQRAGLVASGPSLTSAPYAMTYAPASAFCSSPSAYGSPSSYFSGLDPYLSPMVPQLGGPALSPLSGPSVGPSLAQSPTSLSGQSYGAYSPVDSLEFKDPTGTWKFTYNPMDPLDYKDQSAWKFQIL
# Summary of the method: as §1
# ETV1 = ETV1 (Homo sapiens, UniProt P50549 1-477); conditions: protein: recombinant; tags: N-terminal GST; dsDNA, one strand shown
# Chain of ETV1 (P50549 whole entry): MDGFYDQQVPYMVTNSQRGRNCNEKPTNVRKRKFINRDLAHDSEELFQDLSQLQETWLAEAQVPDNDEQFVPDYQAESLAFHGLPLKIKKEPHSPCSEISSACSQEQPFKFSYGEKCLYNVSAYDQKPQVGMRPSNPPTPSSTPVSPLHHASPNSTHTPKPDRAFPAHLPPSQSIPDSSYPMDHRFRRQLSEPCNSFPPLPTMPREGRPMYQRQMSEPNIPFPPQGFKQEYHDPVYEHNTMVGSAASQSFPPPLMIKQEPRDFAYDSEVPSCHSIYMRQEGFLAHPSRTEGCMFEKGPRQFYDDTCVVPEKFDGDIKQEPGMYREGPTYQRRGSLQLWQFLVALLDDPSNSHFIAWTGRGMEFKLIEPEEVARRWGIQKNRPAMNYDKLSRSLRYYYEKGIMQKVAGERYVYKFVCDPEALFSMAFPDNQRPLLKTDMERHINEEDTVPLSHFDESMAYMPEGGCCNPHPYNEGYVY
# Summary of the method: as §1
sequence,measurement,setting,value
TAATGA,binding signal,FEV,"1.12 fold enrichment (6-mer frequency, TF over GST control)"
same,binding signal,ETV5,"1.12 fold enrichment (6-mer frequency, TF over GST control)"
same,binding signal,HSF1,"1.37 fold enrichment (6-mer frequency, TF over GST control)"
same,binding signal,SPIC,"1.11 fold enrichment (6-mer frequency, TF over GST control)"
same,binding signal,ELF4,"1.17 fold enrichment (6-mer frequency, TF over GST control)"
same,binding signal,ELK4,"1.12 fold enrichment (6-mer frequency, TF over GST control)"
same,binding signal,ETV2,"1.13 fold enrichment (6-mer frequency, TF over GST control)"
same,binding signal,ELF3,"1.12 fold enrichment (6-mer frequency, TF over GST control)"
same,binding signal,CRX,"1.7 fold enrichment (6-mer frequency, TF over GST control)"
same,binding signal,ETV1,"1.19 fold enrichment (6-mer frequency, TF over GST control)"
